Results as given in the supplement of paper PMC9262897, “Low-cost anti-mycobacterial drug discovery using engineered E. coli” (Nature Communications, 2022).
Counter-ions that a name gives are not always drawn. ± gives the standard deviation of the averaged measurements.

Key:
Assay in all cases: growth (OD600 after 10 h); higher = more growth (less inhibition)
[1] = test system: E. coli TESEC Alr+ wild-type control; conditions: compound 0.1 mM; raw OD600 reference: median of DMSO wells 0.241, cell-free background 0.041
Method: (§1)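 TESEC Mtb Alr E. coli, or the Alr+ wild-type control, in 384-well plates with Prestwick library compounds at 0.1 mM and 1% DMSO, across arabinose induction levels of 1E3 to 1E7 nM. Growth is read as OD600 after 10 h at 37 °C in triplicate biological replicates.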

[2] = test system: E. coli TESEC Mtb Alr; conditions: compound 0.1 mM
Method: as §1

[3] = test system: E. coli TESEC Mtb Asd; conditions: compound 0.1 mM
Method: (§2)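 TESEC E. coli strains in which the native enzyme is deleted and replaced by arabinose-inducible Mtb Asd, DapB, CysH or TrpD, each grown in its selective medium. Strains were screened against the Prestwick library at 0.1 mM and 1% DMSO in 384-well format at low and high arabinose induction. Growth is read as OD600 after 10 h in triplicate.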

[4] = test system: E. coli TESEC Mtb DapB; conditions: compound 0.1 mM
Method: as §2

[5] = test system: E. coli TESEC Mtb Alr; conditions: compound 0.1 mM; remark: listed apart in the source
Method: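 TESEC Mtb Alr E. coli (ΔaraC ΔtolC ΔentC Δalr ΔdadX, arabinose-inducible Mtb Alr) or the Alr+ wild-type control strain, grown in defined M9-fructose medium without D-alanine in 96-well plates with Prestwick library compounds at 0.1 mM and 1% DMSO. Low Alr induction is 0.1 µM arabinose and high induction is 10 mM arabinose.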

[6] = arabinose 1000 nM, raw OD600 reference: median of DMSO wells 0.294, cell-free background 0.041
[7] = arabinose 10000 nM, raw OD600 reference: median of DMSO wells 0.264, cell-free background 0.041
[8] = arabinose 100000 nM, raw OD600 reference: median of DMSO wells 0.201, cell-free background 0.041
[9] = arabinose 1000000 nM, raw OD600 reference: median of DMSO wells 0.193, cell-free background 0.041
[10] = arabinose 10000000 nM, raw OD600 reference: median of DMSO wells 0.146, cell-free background 0.041
[11] = arabinose induction (level): High, raw OD600 reference: median of DMSO wells 0.331, cell-free background 0.041
[12] = arabinose induction (level): Low, raw OD600 reference: median of DMSO wells 0.417, cell-free background 0.041
[13] = arabinose induction (level): High, raw OD600 reference: median of DMSO wells […], cell-free background 0.041
[14] = arabinose induction (level): Low, raw OD600 reference: median of DMSO wells 0.227, cell-free background 0.041
[15] = arabinose 100 nM, raw OD600 reference: median of DMSO wells 0.413, cell-free background 0.052
[16] = arabinose 10000000 nM, raw OD600 reference: median of DMSO wells […], cell-free background 0.052

Structure (SMILES)	growth [1]	growth [2, 6]	growth [2, 7]	growth [2, 8]	growth [2, 9]	growth [2, 10]	growth [3, 11]	growth [3, 12]	growth [4, 13]	growth [4, 14]	growth [5, 15]	growth [5, 16]
CC1(C)[C@H](C(=O)O)N2C(=O)C[C@H]2S1(=O)=O [Sulbactam]	0.241 ± 0.0052	0.305 ± 0.0083	0.263 ± 0.0075	0.244 ± 0.009	0.202 ± 0.015	0.165 ± 0.01	0.39 ± 0.029	0.438 ± 0.016	0.2 ± 0.006	0.225 ± 0.025	0.409 ± 0.0061	0.361 ± 0.011
Nc1nc(=O)c2c([nH]1)NC[C@@H](CNc1ccc(C(=O)N[C@@H](CCC(=O)O)C(=O)O)cc1)N2C=O [Folinic acid calcium salt]	0.255 ± 0.0064	0.289 ± 0.0096	0.274 ± 0.0059	0.204 ± 0.033	0.211 ± 0.016	0.1379 ± 0.0013	0.307 ± 0.0086	0.391 ± 0.08	0.203 ± 0.012	0.218 ± 0.014	0.397 ± 0.008	0.375 ± 0.019
C#C[C@]1(O)CC[C@H]2[C@@H]3CCC4=CC(=O)CC[C@@H]4[C@H]3CC[C@@]21C [Norethindrone]	0.196 ± 0.042	0.221 ± 0.017	0.221 ± 0.012	0.179 ± 0.012	0.1044 ± 0.00092	0.134 ± 0.0033	0.286 ± 0.041	0.362 ± 0.058	0.183 ± 0.0096	0.21 ± 0.042	0.397 ± 0.0089	0.233 ± 0.014
COc1ccccc1OCC(O)CN1CCN(CC(=O)Nc2c(C)cccc2C)CC1 (stereo unspecified) [Ranolazine]	0.207 ± 0.0059	0.309 ± 0.036	0.285 ± 0.0092	0.155 ± 0.012	0.178 ± 0.0088	0.135 ± 0.0073	0.171 ± 0.014	0.342 ± 0.085	0.174 ± 0.023	0.226 ± 0.021	0.4233 ± 0.0032	0.301 ± 0.014
CC(C)(C)NC[C@H](O)COc1cccc2c1CCCC2=O [(-) -Levobunolol hydrochloride]	0.227 ± 0.022	0.295 ± 0.0092	0.253 ± 0.0095	0.189 ± 0.0065	0.1733 ± 0.0014	0.141 ± 0.0056	0.401 ± 0.085	0.428 ± 0.059	0.203 ± 0.0036	0.221 ± 0.019	0.403 ± 0.013	0.334 ± 0.0023
CC(=O)CC(c1ccccc1)c1c(O)c2ccccc2oc1=O (stereo unspecified) [Warfarin]	0.251 ± 0.012	0.273 ± 0.007	0.2271 ± 0.0011	0.139 ± 0.0062	0.15 ± 0.0059	0.126 ± 0.0063	0.351 ± 0.065	0.391 ± 0.072	0.2 ± 0.011	0.231 ± 0.021	0.39 ± 0.0054	0.342 ± 0.012
Cn1cnc([N+](=O)[O-])c1Sc1ncnc2[nH]cnc12 [Azathioprine]	0.126 ± 0.017	0.0771 ± 0.0059	0.0744 ± 0.0045	0.0829 ± 0.005	0.0691 ± 0.0013	0.0849 ± 0.0021	0.347 ± 0.045	0.261 ± 0.043	0.202 ± 0.016	0.226 ± 0.019	0.312 ± 0.029	0.175 ± 0.0061
CC(C)c1c(C(=O)Nc2ccccc2)c(-c2ccccc2)c(-c2ccc(F)cc2)n1CC[C@@H](O)C[C@@H](O)CC(=O)O [Atorvastatin]	0.12 ± 0.0024	0.177 ± 0.0077	0.108 ± 0.0075	0.168 ± 0.0033	0.0909 ± 0.0015	0.136 ± 0.0052	0.169 ± 0.018	0.169 ± 0.018	0.171 ± 0.018	0.183 ± 0.031	0.352 ± 0.058	0.175 ± 0.037
